# Screening results deposited in PubChem BioAssay by National Center for Advancing Translational Sciences (NCATS).
# The entries come from a sample that favours hits as a whole.
# TDP1 cell noCPT – qHTS for Inhibitors of human tyrosyl-DNA phosphodiesterase 1 (TDP1): qHTS in cells in absence of CPT; DT40 Tdp1-/- hTDP1 cells, no CPT, ATP luminescence, 48 h; Potency, µM (top dose mostly 46.2 µM), for the others: at the top dose activity change, negative = growth inhibition, usual class: inhibitors; 15% of 420,000 active; AID 686978, 2013; further: potency means the concentration at half of the fitted maximal effect; nearly all actives have a fitted effect of over 55% in size
#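 Stably hTDP1-transfected Tdp1-null chicken DT40 cells were treated with library compounds minus camptothecin and grown for at least 48 hr at 37 °C, after which cellular ATP was quantified by luminescence.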
# ALOX12 inh – inhibitors of human 12S-lipoxygenase ALOX12. purified 12hLO, xylenol orange hydroperoxide absorbance. P18054. 1.1% of 580,000 active. Potency, µM (titrated, usually from 108 µM), inactives show top-dose activity change, negative = inhibition, actives largely listed as inhibitors; further: potency means the concentration at half of the fitted maximal effect
# Target sequence (P18054 whole entry, looked up): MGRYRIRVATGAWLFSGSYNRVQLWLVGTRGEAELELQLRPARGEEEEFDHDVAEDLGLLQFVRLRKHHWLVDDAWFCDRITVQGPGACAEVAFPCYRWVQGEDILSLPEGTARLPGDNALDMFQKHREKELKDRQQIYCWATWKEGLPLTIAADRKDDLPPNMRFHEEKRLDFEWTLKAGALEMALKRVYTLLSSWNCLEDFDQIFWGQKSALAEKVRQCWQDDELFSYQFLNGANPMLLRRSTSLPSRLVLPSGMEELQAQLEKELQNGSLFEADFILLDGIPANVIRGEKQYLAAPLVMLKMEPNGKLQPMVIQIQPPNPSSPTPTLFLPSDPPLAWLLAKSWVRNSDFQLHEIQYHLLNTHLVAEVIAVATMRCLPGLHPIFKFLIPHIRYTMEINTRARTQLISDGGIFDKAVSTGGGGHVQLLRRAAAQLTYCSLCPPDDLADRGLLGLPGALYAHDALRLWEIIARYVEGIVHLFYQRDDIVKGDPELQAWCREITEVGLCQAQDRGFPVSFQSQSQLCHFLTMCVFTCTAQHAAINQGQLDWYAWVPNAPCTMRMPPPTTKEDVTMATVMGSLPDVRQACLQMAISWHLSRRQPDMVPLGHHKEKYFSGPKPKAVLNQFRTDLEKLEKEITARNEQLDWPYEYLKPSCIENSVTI
#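 Purified human 12hLO (150 nM final) in 25 mM Hepes, 0.01% Triton X-100, pH 7.0 was preincubated 15 min at room temperature with compound. Then 40 uM arachidonic acid was added, 30 min. Hydroperoxide was read by Fe-XO absorbance ratio 573/405 nm.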
# HT1080 IDH1KD tx – kills HT-1080 cells with IDH1 knockdown | Potency, µM (top dose mostly 46.1 µM), for inactives: top-dose activity, negative = toxicity, actives largely listed as cytotoxic | HT-1080 IDH1 knockdown viability, ATP luminescence, 48 h | 2% of 360,000 active;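 further: potency means the concentration at half of the fitted maximal effect; 0% = DMSO wells and -100% = cell-free medium wells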
#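 Assay cells: HT-1080 with IDH1 knockdown, 750 per well, RPMI/5% FBS. Exposure: 48 h at 37 °C following 2 h pre-incubation. Read: CellTiter-Glo luminescence; fitted concentration-response, curve class assigned.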
# TDP1 cell CPT – DT40-hTDP1 cell growth loss with CPT. 12% of 420,000 active. chicken DT40 Tdp1-/-;hTDP1 cells + 20 nM CPT, ATP luminescence, 48 h. Potency, µM (highest dose often 46.2 µM), without a hit: at the top dose activity change, negative = growth inhibition, usual class: inhibitors; further: potency means the concentration at half of the fitted maximal effect; nearly all actives have a fitted effect of over 55% in size
#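 Chicken DT40 Tdp1-/- cells complemented with human TDP1, 400 cells/well, exposed to compounds plus 20 nM camptothecin for at least 48 h at 37 C; viability read as ATP content by CellTiter-Glo luminescence.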
# IL-1B inflam inh – inflammasome signaling inhibition, IL-1 beta readout; THP-1 LPS/ATP IL-1B secretion, AlphaLISA, 16 h; active compounds read low; 4.7% of 360,000 active; activity change, % at 57.5 µM; AID 743279; in the data active means activity change below about -50%; inconclusive means mostly about -30% to -49%
#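 THP-1 cells pretreated 1 hr with compounds (up to 57.5 uM final), then stimulated with LPS (250 ng/mL final) plus ATP (1.25 mM final); secreted IL-1B measured by AlphaLISA after 16 hr, decreased signal indicating inhibition.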
# HT1080-NT tox – kills 2HG-producing HT-1080-NT fibrosarcoma cells | Potency, µM (titrated, usually from 46.1 µM), without a hit: top-dose activity, negative = less viability, actives largely listed as cytotoxic | 1.6% of 360,000 active | AID 686970 | HT-1080-NT fibrosarcoma viability, CellTiter-Glo ATP luminescence, 48 h;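 further: NT is the 2HG producing partner of a matched IDH1 knockdown line; potency means the concentration at half of the fitted maximal effect; 0% = DMSO-treated cells and -100% = media-only wells without cells; nearly all actives have a fitted effect of over 55% in size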
#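 Compounds were tested in concentration-response format on HT-1080-NT cells for 48 hours at 37 degrees C. Cell viability came from CellTiter-Glo luminescence; curves were classified by r2, response magnitude and activity.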
# Starred values were filed as active, the others as inactive; u = inconclusive; x = no result given; [ ] = another dose, or the depositor's remark. Unless noted, the call rests on the fitted dose curve; in most records, active means well fitted curve in the direction sought with a large enough effect; inconclusive means small, poorly fitted or top-dose-only effect, or another doubt; inactive means no such curve, though single readings can be large; an effect the other way counts as inactive or inconclusive. Unless noted, on the % scale 0 is the no-effect control and ±100 the full control effect.
SMILES,TDP1 cell noCPT,ALOX12 inh,HT1080 IDH1KD tx,TDP1 cell CPT,IL-1B inflam inh,HT1080-NT tox
COC(=O)c1ccccc1NC(=O)Cn1nc(C(F)(F)F)c2c1CCCC2,7.31µM*,-7.9%,x,23.1µM*,x,x
COc1cccc(Cn2c(C(C)n3c(C)nc4ccccc43)nc3ccccc32)c1 (stereo unspecified),11.6µM*,-68.3%,u,u,20.7,u
Cc1cc(C)nc(N2CCN(c3ncnc4c3cnn4Cc3ccc(Cl)cc3Cl)CC2)n1,3.66µM*,x,0.8%,u,3.1,0.5%
COc1ccc(CNC(=O)c2sc(=O)n(Cc3cc(Cl)ccc3OC)c2C)cc1,16.4µM*,13.7%,-1.4%,u,-18.8,-3.8%
CCCCCCCNC(=O)CCNC(=O)c1ccccc1,x,-10.2%,x,x,x,x
COc1ccc(C(C)=O)cc1Cn1c(C)c(C(=O)NCc2cccc(Cl)c2)sc1=O,20.6µM*,16.1%,-1.6%,u,-24.2,-24.6%
C/C=C(\C)C(=O)N[C@@H](C)CN1C2=NC[C@H](C(C)C)N2C[C@H]1Cc1ccc(OC)cc1,-12.7%,-3.8%,1.2%,-6.1%,13.9,11.7%
Cc1c(C(=O)Nc2ccc(F)c(Cl)c2)oc2ccc(S(=O)(=O)N(C)C3CCCCC3)cc12,14.6µM*,-8.1%,x,23.1µM*,x,x
COc1cc(OC)cc(-c2cc3nc(C)c(CCC(=O)O)c(C)n3n2)c1,u,u,0.3%,-28.6%,28.7,-9.8%
CCC1CCc2nc3sc(C(=O)Nc4cccc(F)c4)c(N)c3cc2C1 (stereo unspecified),2.06µM*,-13.4%,x,3.26µM*,x,x
COC(=O)c1ccccc1NC(=O)C1CCN(S(=O)(=O)Cc2ccccc2Cl)CC1,x,-9.9%,x,x,x,x
O=c1c2ccccc2nc(SCc2ccc([N+](=O)[O-])cc2)n1-c1ccccc1,u,0.0%,-1.0%,u,-15.9,-3.8%[9.24 µM]
CCn1cc(C(=O)NCc2ccc3c(c2)OCO3)c(=O)c2cc(F)c(N3CCN(C(=O)c4ccco4)CC3)cc21,10.3µM*,u,18.4µM*,11.6µM*,-59.3*,18.4µM*
CCOc1cc(N2CCOCC2)c(OCC)cc1NC(=O)CN1C(=O)NC(Cc2ccccc2)C1=O (stereo unspecified),-19.1%,-13.4%,14.1%,2.9%,-1.5,14.2%
O=C(/C=C/c1cccc(Cl)c1)c1cccc(O)c1,x,11.1%,x,x,x,x
Cc1cc(-n2c(C)cc(C(=O)CSc3nnc4sc5ccccc5n34)c2C)no1,u,7.6%,-5.7%,16.4µM*,25.4,11.1%
Cc1[nH]c2ccccc2c1/C=N/NC(=O)c1cc(-c2ccccc2)n[nH]1,18.4µM*,6.0%,14.6µM*,u,u,14.6µM*
O=C1N[C@@H](Cc2c[nH]c3ccccc23)COC(=O)[C@H](Cc2ccc(F)cc2)C/C=C\C[C@H]1CC(=O)N(CCO)Cc1ccccc1,16.4µM*,u,u,13µM*,-21.3,u
CCCC(=O)Nc1c2c(nn1-c1ccccc1)CSC2,-19.6%,2.8%,2.6%,2.9%,-8.6,-7.8%
O=C(Nc1nnc(-c2cc(Cl)ccc2Cl)o1)c1ccco1,16.4µM*,10.2%,6.0%,u,7.3,11.8%
Cc1nc2ccc(C(=O)Nc3cccc(OCC(=O)N(C)C)c3)cn2c1N(C)CC1CCCCC1,13µM*,-3.8%,u,20.6µM*,-50.9*,u
Cc1ccc(N(Cc2cc3cc(C)ccc3[nH]c2=O)C(=O)c2cccs2)cc1,23.1µM*,-3.1%,1.6%,u,10.5,14.2%
CCC(C)OC(=O)COc1ccc2c(=O)c(-c3ccccc3Cl)coc2c1 (stereo unspecified),x,36.5%,x,x,x,x
CC(C)(C)C(=O)c1sc(Nc2ccccc2)nc1N,u,u,u,u,-70.7*,-7.9%
Clc1ccc(-c2cnc(CN3CCN(c4ccccc4)CC3)o2)cc1,x,-1.1%,x,x,x,x
SMILES,TDP1 cell noCPT,ALOX12 inh,HT1080 IDH1KD tx,TDP1 cell CPT,IL-1B inflam inh,HT1080-NT tox
Cc1cccc(-n2c(N)cc(=O)[nH]c2=S)c1,2.6%,-23.3%,0.3%,u,20.4,-3.5%
Cc1ccccc1N(C)C1CN(Cc2cccs2)C1,x,46.0%[176 µM],x,x,x,x
O=C(NC(c1ccc(Cl)cc1)c1cnccn1)C1CCN(Cc2cccc(C(F)(F)F)c2)CC1 (stereo unspecified),8.2µM*,u,u,11.6µM*,x,u
c1coc(-c2cc3nc(NC4CCCCC4)ccn3n2)c1,20.6µM*,44.7µM*,-1.3%,u,-7.0,19.5%
Clc1ccc(OCCN2CCN(c3ncnc4sccc34)CC2)cc1,0.581µM*,-5.9%,23.1µM*,0.581µM*,-8.1,4.1%
COc1ccc(Cn2c(C3CCN(C(=O)c4ccccc4OC)CC3)n[nH]c2=O)cc1,x,-7.9%,x,x,x,x
CN(Cc1cc2ccccc2[nH]c1=O)C(=O)c1cccs1,-32.3%,6.1%,-0.9%,4.7%,-2.3,14.7%
O=C(CCCCn1c(=O)c2ccccc2n(Cc2cccc(Cl)c2)c1=O)NCc1ccc2c(c1)OCO2,11.6µM*,-13.4%,x,u,x,x
O=C(NC(=S)Nc1ccc(CN2CCOCC2)cc1)c1ccc([N+](=O)[O-])cc1,-23.6%,-18.8%,-0.1%,u,31.3,-3.9%
OC(CNC1CCCCCC1)COc1cccc2ccccc12 (stereo unspecified),13µM*,u,u,16.4µM*,-105.3*,20.6µM*
O=C(c1ccncc1)N1CCC2(CC1)CN(c1ccncc1)C2,-12.4%,u,x,1.7%,x,x
CCCSc1ccc([C@@H]2[C@H]3C(=O)N(CC)C(=O)[C@H]3[C@]3(C(=O)OC)CCCN23)cc1OC,u,u,-2.7%,u,-8.5,3.2%
Cc1ccc(C)c(C(=O)N2CCC(c3n[nH]c(=O)n3-c3ccccc3)CC2)c1,x,-8.5%,x,x,x,x
COC1C(C2COC3(CCCCC3)O2)OC2OC3(CCCCC3)OC21 (stereo unspecified),x,13.5%,x,x,x,x
COc1ccc(NCC(O)Cn2c(C)c(C)c3ccccc32)cc1 (stereo unspecified),u,-10.6%,u,u,-172.7*,-12.7%
